Bioassay records deposited in PubChem BioAssay by several laboratories.
Bead autofluor = counter-screen for toxin protease inhibitors: compound fluorescence; actives 3.1% (n = 360,000); fluorescence intensity (concentration not given with the values); compound autofluorescence counterscreen, microsphere flow cytometry; active compounds read high; in the data active means fluorescence intensity above about 16000; inconclusive means no clear call, values can overlap the other calls
FBA Mtb inh = Mtb fructose-bisphosphate aldolase inhibition; purified M. tuberculosis FBA, fluorescence read-out; inhibition, % at 1 µM; actives 2.3% (n = 360,000); AID 588726;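 further: 0% = vehicle and 100% = reference inhibitor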
Anthrax LF prot = anthrax lethal factor protease inhibition; P15917; multiplex microsphere protease cleavage assay, LF; inhibition, % at 10 µM; actives 0.12% (n = 360,000); in the data active means inhibition above about 30%; inconclusive means no clear call, values can overlap the other calls; further: plate controls were buffer without enzyme for full effect and enzyme alone for no effect
Target sequence (P15917 whole entry, looked up): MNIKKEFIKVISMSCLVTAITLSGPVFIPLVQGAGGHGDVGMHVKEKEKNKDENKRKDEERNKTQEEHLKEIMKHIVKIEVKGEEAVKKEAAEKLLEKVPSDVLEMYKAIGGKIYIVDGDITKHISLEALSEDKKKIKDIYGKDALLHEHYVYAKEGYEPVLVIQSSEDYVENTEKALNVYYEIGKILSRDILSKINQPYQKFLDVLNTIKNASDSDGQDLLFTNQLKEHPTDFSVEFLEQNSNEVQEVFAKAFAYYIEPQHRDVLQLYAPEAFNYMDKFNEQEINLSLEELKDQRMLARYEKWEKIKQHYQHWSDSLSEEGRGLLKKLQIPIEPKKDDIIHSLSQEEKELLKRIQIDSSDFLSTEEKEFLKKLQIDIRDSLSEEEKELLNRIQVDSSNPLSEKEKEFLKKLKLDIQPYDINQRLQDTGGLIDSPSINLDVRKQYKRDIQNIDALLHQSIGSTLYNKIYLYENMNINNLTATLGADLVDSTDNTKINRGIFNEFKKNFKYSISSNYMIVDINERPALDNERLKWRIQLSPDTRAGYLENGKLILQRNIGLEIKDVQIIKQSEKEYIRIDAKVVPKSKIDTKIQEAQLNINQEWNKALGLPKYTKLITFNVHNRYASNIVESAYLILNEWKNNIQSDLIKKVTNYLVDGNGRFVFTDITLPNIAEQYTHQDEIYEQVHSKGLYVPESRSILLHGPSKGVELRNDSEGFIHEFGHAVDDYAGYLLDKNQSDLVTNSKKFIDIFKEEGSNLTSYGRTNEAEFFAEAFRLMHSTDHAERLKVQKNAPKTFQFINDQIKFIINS
BoNT F protease = BoNT F light chain protease inhibition; actives 0.22% (n = 360,000); AID 588497; inhibition, % at 10 µM; Multiplex microsphere protease cleavage assay, flow cytometry; in the data active means inhibition above about 35%, passing the limit was not always enough; inconclusive means no clear call, values can overlap the other calls; further: plate controls were buffer without enzyme for full effect and enzyme alone for no effect
GDH-TPI counter-1 = inhibits GDH-TPI coupling enzymes, artifact for Mtb FBA screen | inhibition, % at 4.8 µM | AID 588335 | actives 1.2% (n = 360,000) | GDH-TPI coupled enzyme counterscreen, NADH absorbance; in the data active means inhibition above about 30%;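 further: 0% = DMSO wells and 100% = wells lacking the enzyme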
BoNT A protease = blocks Botulinum neurotoxin A light chain protease. multiplex microsphere protease substrate cleavage, flow cytometry. inhibition, % at 10 µM. AID 588499. actives 0.17% (n = 360,000); in the data active means inhibition above about 30%; inconclusive means no clear call, values can overlap the other calls; further: plate controls were buffer without enzyme for full effect and enzyme alone for no effect
Mtb FBA confirm = Mtb FBA inhibition, confirmed; shares compounds with FBA Mtb inh; purified M. tuberculosis FBA, fluorescence read-out; inhibition, % at 1 µM; actives 78% (n = 5,600);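 further: 0% = vehicle wells and 100% = reference inhibitor wells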
GDH-TPI counter-2 = GDH-TPI inhibition counter-screen for FBA inhibitors; shares compounds with FBA Mtb inh; GDH-TPI coupled enzyme counterscreen, fluorescence; inhibition, % at 1 µM; actives 81% (n = 5,600); AID 652141; in the data active means inhibition above about 10%
An asterisk follows results filed as active; ? = inconclusive; . = no result shown; + = active, no number. Rows were chosen to be rich in hits. Some 6.7% of all compounds tested hit in one or more screens of this group. Unless noted, no stated cut-off is given here; in the data, active means inhibition above about 27%; inactive means the rest.

SMILES	Bead autofluor	FBA Mtb inh	Anthrax LF prot	BoNT F protease	GDH-TPI counter-1	BoNT A protease	Mtb FBA confirm	GDH-TPI counter-2
CC(=O)c1cc2c(s1)-c1cc(F)ccc1OC2	5371	87*	-4	-4	20	2	63*	51*
O=C(NNC(=O)c1ccccc1-n1cccc1)c1ccc(F)cc1	4054	1	0	4	0	0	.	.
CCCCNC(=O)N1CCC(CCC(=O)N(C)Cc2ccccc2)CC1	3559	0	2	?	6	2	.	.
C=CCOc1ccc(/C=C/C(=O)Nc2ccc(C(=O)NC)cc2)cc1	1991	45*	2	-1	23	1	44*	37*
Cc1ccc(C)c(N2CCN(C(=O)Cn3cccc3)CC2)c1	11749	0	-4	-11	-5	0	.	.
O=CNc1ccc2c3c(cccc13)-c1ccccc1-2	3791	79*	2	-2	7	2	70*	51*
Cc1ccc2c(NC(=O)c3ccc(Br)o3)cccc2n1	4295	-2	-3	-6	7	-2	.	.
Cc1cccc(NC(=O)C2CCN(S(=O)(=O)c3cccc4nsnc34)CC2)c1	4671	2	3	-7	13	0	.	.
O=C(O)CCc1nn2c3ccccc3n(Cc3ccccc3F)c2nc1=O	2631	37*	-2	-3	5	-1	110*	87*
O=C1OCc2nc3cc4c(cc3c(-c3ccc(F)cc3)c21)OCO4	3912	73*	12	?	13	-1	101*	86*
CC(=O)C1=C(O)C(=O)N(c2ccc(O)cc2)C1c1ccc(Cl)cc1 (stereo unspecified)	4063	0	-8	-35	10	-2	.	.
COc1ccc(-c2ccc(CCC(=O)O)n2CC(C)C)cc1	11478	41*	-2	6	-12	1	48*	30*
CCN(CC)C(=O)Cn1c(=O)n(Cc2ccc(F)cc2)c(=O)c2sccc21	.	1	.	.	5	.	.	.
CCOC(=O)Cc1csc(/N=C/c2c(O)n(-c3ccc(C)cc3C)c(=O)c3ccccc23)n1	10689	53*	2	-6	14	2	60*	42*
O=S(=O)(O)c1cc(O)c2ccc(Nc3ccccc3)cc2c1	3685	35*	-8	12	8	-1	4	-1
Cc1cc(S(=O)(=O)Nc2ccc3cn[nH]c3c2)c(C)cc1Cl	4317	0	-3	6	3	0	.	.
CC1CCC(N2CCN(S(C)(=O)=O)CC2)CC1 (stereo unspecified)	?	56*	-5	-5	6	-2	110*	102*
O=C(CCl)N1CCN(S(=O)(=O)c2ccc3c(c2)OCCCO3)CC1	3775	0	1	-5	6	-1	.	.
CCCCCC(=O)Nc1cccc(-c2nc3ncccc3o2)c1	8052	41*	-5	-3	8	-1	72*	61*
Cc1ccc(C(=O)c2cc([N+](=O)[O-])ccc2N2CCN(C)CC2)cc1	6167	-4	0	-1	25	-1	.	.
C/C(=N\NC(=O)c1ccc(C)cc1)c1c(C)[nH]n(-c2ccccc2)c1=O	4696	3	-9	-39	17	-2	.	.
Cn1cncc1C#Cc1ccc2cc(C3(O)CCCCC3)oc(=O)c2c1	3290	4	-1	1	7	0	.	.
Cc1ccc(C2C3=C(CC(C)(C)CC3=O)Nc3n[nH]c(C)c32)cc1 (stereo unspecified)	2433	28*	8	7	21	0	109*	94*
Cc1nn2cc(-c3ccccc3)nc2[nH]c1=O	2580	37*	-10	-11	21	0	79*	81*
COc1ccc2c(c1OC)C(=O)N1C(C(=O)O)Cc3c([nH]c4ccccc34)C21 (stereo unspecified)	9055	36*	-4	-2	0	1	107*	89*
CCCN(CCC)CCNC(=O)c1cc2c(-c3ccc(Cl)cc3)nn(C)c2s1	3072	50*	7	-41	11	-1	163*	120*
